# In PubChem BioAssay AID1159580 (chemical genetic matrix, 2015):
# Several values for one entry are separate records, joined by “and”; a condition that tells them apart may be missing. Equal values may be shown once. The whole screen tested about 5,500 compounds, of which about 2,000 (36%) were called active. Roughly 18% stayed inconclusive and do not appear here. The list shows a part of the results. A number with no mark means an inactive call. Cut-off read from the data, not from the text of the source: active = normalized growth mostly below about 0.91 (no sharp cut-off); inconclusive = no clear call, values can overlap the other calls; inactive = mostly above about 0.92.
# Assay: chemical genetic growth profiling, strain panel (AID 1159580);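 note: tested at 20 µM; growth read once vehicle control cultures reached saturation at 30 °C; 1 = growth at the plate median or of vehicle wells; lower values mean less growth of the strain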
# Details: S. cerevisiae deletion strains, growth OD
smiles,measurement,setting,value
CC[n+]1c(-c2ccccc2)c2cc(N)ccc2c2ccc(N)cc21,normalized growth,"locus YAL013W, strain DEP1, active compounds read low",0.879 (active)
same,normalized growth,"locus YAL021C, strain ccr4, active compounds read low",0.918
same,normalized growth,"locus YAL026C, strain drs2, active compounds read low",0.966
same,normalized growth,"locus YAL030W, strain snc1, active compounds read low",0.971
same,normalized growth,"locus YBL061C, strain skt5, active compounds read low",0.974
same,normalized growth,"locus YBR009C, strain hhf1, active compounds read low",0.966
same,normalized growth,"locus YBR021W, strain FUR4, active compounds read low",1.06
same,normalized growth,"locus YBR023C, strain chs3, active compounds read low",0.979
same,normalized growth,"locus YBR171W, strain sec66, active compounds read low",0.977
same,normalized growth,"locus YBR229C, strain ROT2, active compounds read low",0.952
same,normalized growth,"locus YBR231C, strain swc5, active compounds read low",0.966
same,normalized growth,"locus YBR279W, strain paf1, active compounds read low",0.947
same,normalized growth,"locus YCL011C, strain gbp2, active compounds read low",0.981
same,normalized growth,"locus YCL016C, strain dcc1, active compounds read low",0.943
same,normalized growth,"locus YCL029C, strain bik1, active compounds read low",0.664 (active)
same,normalized growth,"locus YCL069W, strain vba3, active compounds read low",0.959
same,normalized growth,"locus YCR088W, strain abp1, active compounds read low",0.954
same,normalized growth,"locus YDL005C, strain med2, active compounds read low",0.99
same,normalized growth,"locus YDL035C, strain GPR1, active compounds read low",0.703 (active)
same,normalized growth,"locus YDL040C, strain nat1, active compounds read low",0.969
same,normalized growth,"locus YDL074C, strain BRE1, active compounds read low",0.822
same,normalized growth,"locus YDL101C, strain DUN1, active compounds read low",0.93
same,normalized growth,"locus YDL134C, strain PPH21, active compounds read low",0.776 (active)
same,normalized growth,"locus YDL185W, strain tfp1, active compounds read low",0.853 (active)
same,normalized growth,"locus YDL192W, strain arf1, active compounds read low",0.922
same,normalized growth,"locus YDR001C, strain nth1, active compounds read low",0.953
same,normalized growth,"locus YDR069C, strain doa4, active compounds read low",0.974
same,normalized growth,"locus YDR101C, strain arx1, active compounds read low",0.886 (active)
same,normalized growth,"locus YDR137W, strain rgp1, active compounds read low",0.997
same,normalized growth,"locus YDR159W, strain sac3, active compounds read low",1.02
same,normalized growth,"locus YDR162C, strain NBP2, active compounds read low",0.706 (active)
same,normalized growth,"locus YDR195W, strain ref2",1.04
same,normalized growth,"locus YDR297W, strain sur2, active compounds read low",0.954
same,normalized growth,"locus YDR318W, strain mcm21, active compounds read low",0.885 (active)
same,normalized growth,"locus YDR334W, strain swr1, active compounds read low",0.957
same,normalized growth,"locus YDR335W, strain msn5, active compounds read low",0.983
same,normalized growth,"locus YDR388W, active compounds read low",0.859 (active)
same,normalized growth,"locus YDR392W, strain spt3, active compounds read low",0.965
same,normalized growth,"locus YDR502C, strain sam2, active compounds read low",0.801 (active)
same,normalized growth,"locus YEL003W, strain gim4, active compounds read low",0.956
same,normalized growth,"locus YEL037C, strain rad23, active compounds read low",0.965
same,normalized growth,"locus YEL061C, strain CIN8 (second series), active compounds read low",0.946
same,normalized growth,"locus YEL061C, strain CIN8, active compounds read low",0.766 (active)
same,normalized growth,"locus YER015W, strain faa2, active compounds read low",0.97
same,normalized growth,"locus YER016W, strain bim1, active compounds read low",0.953
same,normalized growth,"locus YER110C, active compounds read low",0.967
same,normalized growth,"locus YER111C, strain swi4, active compounds read low",0.939
same,normalized growth,"locus YER155C, strain BEM2 (second series), active compounds read low",0.939
same,normalized growth,"locus YER155C, strain BEM2, active compounds read low",0.937
same,normalized growth,"locus YER167W, strain BCK2, active compounds read low",0.756 (active)
same,normalized growth,"locus YFR010W, strain ubp6, active compounds read low",0.97
same,normalized growth,"locus YGL078C, strain dbp3, active compounds read low",0.898 (active)
same,normalized growth,"locus YGL086W, strain mad1, active compounds read low",0.856 (active)
same,normalized growth,"locus YGL167C, strain pmr1, active compounds read low",0.986
same,normalized growth,"locus YGL173C, strain kem1, active compounds read low",0.96
same,normalized growth,"locus YGL227W, strain vid30, active compounds read low",0.975
same,normalized growth,"locus YGL240W, strain doc1, active compounds read low",1.01
same,normalized growth,"locus YGL248W, strain PDE1, active compounds read low",0.845 (active)
same,normalized growth,"locus YGL253W, strain hxk2, active compounds read low",0.94
same,normalized growth,"locus YGR135W, strain pre9, active compounds read low",0.872 (active)
same,normalized growth,"locus YGR252W, strain gcn5, active compounds read low",0.94
same,normalized growth,"locus YHR013C, strain ard1, active compounds read low",0.988
same,normalized growth,"locus YHR027C, strain rpn1, active compounds read low",0.954
same,normalized growth,"locus YHR030C, strain SLT2, active compounds read low",0.906 (active) and 0.85 (active)
same,normalized growth,"locus YHR079C, strain IRE1 (second series), active compounds read low",0.857 (active)
same,normalized growth,"locus YHR079C, strain IRE1, active compounds read low",0.832 (active)
same,normalized growth,"locus YHR094C, strain hxt1, active compounds read low",0.925
same,normalized growth,"locus YHR129C, strain ARP1, active compounds read low",0.895 (active)
same,normalized growth,"locus YHR142W, strain chs7, active compounds read low",0.974
same,normalized growth,"locus YHR200W, strain rpn10, active compounds read low",0.864 (active)
same,normalized growth,"locus YIL066C, strain RNR3, active compounds read low",0.827 (active)
same,normalized growth,"locus YIL073C, strain SPO22, active compounds read low",0.662 (active)
same,normalized growth,"locus YIL125W, strain kgd1, active compounds read low",0.88 (active)
same,normalized growth,"locus YIR030C, strain dcg1, active compounds read low",0.889 (active)
same,normalized growth,"locus YJL092W, strain hpr5, active compounds read low",0.946
same,normalized growth,"locus YJL095W, strain BCK1 (second series), active compounds read low",0.979
same,normalized growth,"locus YJL095W, strain BCK1, active compounds read low",0.79 (active) and 0.852 (active)
same,normalized growth,"locus YJL115W, strain asf1, active compounds read low",0.926
same,normalized growth,"locus YJL129C, strain trk1, active compounds read low",1.08
same,normalized growth,"locus YJL134W, strain LCB3, active compounds read low",0.924 (active)
same,normalized growth,"locus YJL154C, strain vps35, active compounds read low",0.949
same,normalized growth,"locus YJL164C, strain tpk1, active compounds read low",0.963
same,normalized growth,"locus YJL166W, strain qcr8, active compounds read low",0.993
same,normalized growth,"locus YJL168C, strain set2, active compounds read low",0.915 (active)
same,normalized growth,"locus YJL187C, strain SWE1 (second series), active compounds read low",0.819 (active)
same,normalized growth,"locus YJL187C, strain SWE1, active compounds read low",0.995
same,normalized growth,"locus YJR043C, strain POL32, active compounds read low",0.687 (active)
same,normalized growth,"locus YJR066W, strain TOR1, active compounds read low",0.773 (active)
